What all share (experiment): NCI-60 one-dose screen, 48 h (100 = growth as untreated, 0 = no growth, -100 = all killed)
What all share (conditions): 10 µM unless noted

Test [1] has as its system NCI-H23 lung.
In test [2] the test system is NCI-H226 lung.
Test [3] concerns NCI-H322M lung.
Test [4] deals with HOP-62 NSCLC.
For test [5], the system named is NCI-H460 lung.
The subject of test [6] is HOP-92 NSCLC.
For test [7], the system named is NCI-H522 lung.
For test [8], the system named is A549/ATCC NSCLC.
Test [9] deals with 786-0 renal.
The subject of test [10] is COLO 205 colon.

SMILES strings stand for the structures. The panel holds about 83,000 compounds, 20% with a hit somewhere; the sample as a whole holds those more often.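 Compound tested at a single concentration for 48 hours in 96-well plates; a percent growth value below 10 was scored as active.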 Values without a mark were called inactive. The source made the active and inactive calls.

`CCOC(=O)n1ccn(C)c1=S`: the growth is 107% in [1]; 109% in [2]; 89.1% in test [3]; 60.5% in test [4]; 113% in test [5]; 104% in [6]. Also, the growth in test [7] is 84.6%; in test [8] it was 101%; in [9], 90.6%; in test [10], 31.9%.
Regarding `Cc1cc(C(=O)O)c(C)n1-c1cccc(C(=O)O)c1`, the growth in test [1] is 78.7%; in test [2] it was 100%; in test [3], 94%; in test [4], 96.7%; in test [5], 35.1%; in test [6] it was 90.5%. Moreover, the growth is 46% in [7], 71.4% in test [8], 106% in test [9] and 92.5% in test [10].
Take `O=C(CSc1oc(-c2ccccc2)nc1S(=O)(=O)c1ccccc1)Nc1ccc(F)cc1`: the growth was 78.6% in [1]; 87% in [2]; 76.9% in test [3]; 86.1% in [4]; 93.5% in test [5]; 2.48% (active) in test [6]. In addition, the growth in test [7] is 72.2%; in test [8], 76.9%; in [9], 59.1%; in test [10], 101%.
With `COc1ccc(NC2=C(I)C(=O)c3ncccc3C2=O)cc1`, the growth in test [1] was -43.7% (active); in test [2], 82.2%; in test [3], 17.4%; in test [4] it was -62% (active); in test [5], -57.2% (active); in test [6], 75.3%. For the same compound, the growth in test [7] was -69.4% (active); in test [8], 0.0675% (active); in test [9], 11.3%; in test [10], -53.7% (active).
With `CN(C)CCNC(=O)c1cc2c3cc(Cl)ccc3[nH]c2c2ncccc12`, the growth in [1] was 32.5%; in test [2] it was 25%; in [3] it was 31.4%; in test [4], 24.4%; in [5] it was -0.295% (active); in [6], 2.92% (active). In addition, the growth was 21.2% in test [7], 9.53% (active) in [8], 11.4% in test [9] and -17.9% (active) in test [10].
In the case of `COc1ccc(OC)c(/C=N/Nc2ncnc3c2c(C)nn3C)c1`, the growth was 106% in test [1]; 92.6% in [2]; 114% in test [3]; 92% in test [4]; 106% in test [5]; 96.2% in test [6]. The growth in [7] is 93.8%; in test [8], 104%; in test [9], 102%; in test [10] it was 102%.
As for `CCO/C=N/C1=C(C#N)C(c2ccc(Cl)cc2)c2sc3c(F)cccc3c2O1` (stereo not given), the growth in [1] is 76.2%; in [2] it was 88.6%; in test [3] it was 92.3%; in test [4], 58.4%; in test [5] it was 25.6%; in [6], 77.1%. The growth in test [7] is -6.96% (active); in test [8], 53.4%; in test [9], 71.5%; in test [10], 95.7%.
Regarding `COc1ccc(F)cc1/C=C/C(=O)/C=C(/C=C/c1cc(F)ccc1OC)OB(F)F`, the growth in [1] was 35.2%; in test [2] it was 97.9%; in test [3], 103%; in test [4] it was 86.1%; in test [5], 75.2%; in [6], 56.1%. Further, the growth was -20.7% (active) in [7], 71.7% in [8], 19.4% in [9] and 10.8% in test [10].
On to `c1ccc(Cn2cc3c(c2)-c2oncc2CC3)cc1`, for which the growth in test [1] is 46.6%; in test [2], 53%; in [3], 60.4%; in test [4] it was 21.1%; in test [5] it was 8.32% (active); in test [6] it was 65.4%. Besides, the growth is 21.3% in [7], 23.2% in test [8], 37.1% in [9] and 15.9% in [10].
For `N#CC(C#N)N=Nc1ccc(Br)cc1`, the growth in test [1] is 24.6%; in test [2], 79%; in test [3], 100%; in test [4], 80.1%; in test [5] it was 95.8%; in test [6], -34.1% (active). Moreover, the growth in [7] was 7.59% (active); in [8] it was 83.5%; in [9] it was 35.4%; in test [10], -28.7% (active).
As to `COc1ccc(CN2c3ccccc3Sc3ccccc32)cc1F`, the growth in [1] was 30.7%; in test [2], 45.6%; in [3], 43%; in test [4], 20.4%; in [5] it was 5.41% (active); in test [6], 50.4%. In addition, the growth is 4.53% (active) in test [7], 21.9% in test [8], 22.5% in [9] and -32.9% (active) in test [10].
As to `O=C(Nn1c2c(sc1=NC1CC1)C(=O)c1ccccc1C2=O)c1cc2ccc1CCc1ccc(cc1)CC2`, the growth in test [1] was 9.63% (active); in test [2], 64.9%; in [3], 96%; in test [4], 54.1%; in test [5], 53.9%; in test [6], 95.5%. Besides, the growth in test [7] is 37.3%; in test [8], 67.7%; in [9], 68.6%; in [10], 96.3%.
Take `O=C1C(Cl)=C(NCCCCCCNC2=C(Cl)C(=O)c3ccccc3C2=O)C(=O)c2ccccc21`: the growth in test [1] is 61.8%; in [2], 102%; in [3], 92.2%; in [4], 112%; in test [5], 94.8%; in test [6], 86.2%. Moreover, the growth was 90.7% in [7], 102% in test [8], 114% in test [9] and 86.2% in test [10].

The record behind these values is PubChem BioAssay (NCI).
